Screening results (PubChem)
Shiga inhibitor: blocks Shiga toxin action in Vero cells | Vero cells, Shiga toxin protein synthesis inhibition reporter | actives 9.2% (n = 290,000) | inhibition, % at 38.7 µM; in the data active means inhibition mostly above about 28%, no sharp cut-off; inactive means mostly below about 43%; further: 0% is about no effect
SARS PLP yeast: blocks SARS-CoV papain-like protease in a yeast assay | AID 485353 | Potency, µM (series often up to 32.9 µM), for inactives: top-dose activity, positive = growth rescue, actives largely listed as activators | S. cerevisiae expressing SARS-CoV PLpro, growth rescue | actives 0.19% (n = 330,000); calls by dose curve; further: potency means the concentration at half of the fitted maximal effect; 0% is about no effect; nearly all actives have a fitted effect of over 55% in size
Cycloheximide cs: affects cycloheximide protein synthesis inhibition readout, counter-screen; cell reporter, cycloheximide protein synthesis inhibition counterscreen; max response, %; actives 12% (n = 300,000); in the data active means max response mostly above about 13%, no sharp cut-off; inactive means mostly below about 14%; further: read at 38.3 µM for the half of the compounds with a filed dose; 0% is about no effect
NS1 function inh: blocks influenza NS1 protein function | Potency, µM (titrated, usually from 46.1 µM), without a hit: at the highest dose activity, positive = more growth | actives 0.4% (n = 270,000); calls by dose curve; further: potency means the concentration at half of the fitted maximal effect; actives are rising curves; nearly all actives have a fitted effect of over 50% in size
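Read-out: OD600 growth recovery of NS1-expressing budding yeast. Cells grown overnight at 30C in -URA glucose medium, washed, resuspended and diluted 1:100 in 2% galactose assay medium, pH 6.0. Same strain lacking NS1 served as positive control.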
Pf growth 48h: P. falciparum growth inhibition at 48 hours (one generation); AID 504832; Potency, µM (doses to about 28.7 µM), for inactives: at the top dose activity change, negative = inhibition, actives largely listed as inhibitors; P. falciparum luciferase growth in erythrocytes, 48 h; actives 5.9% (n = 310,000); further: potency means the concentration at half of the fitted maximal effect; on the % scale 0 is the no-effect control and ±100 the full control effect
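Firefly luciferase activity from engineered P. falciparum reports growth; inhibitors lower the luminescent signal. Cultures contained 2% hematocrit erythrocytes at 0.1% final parasitemia.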
Pf growth 96h: P. falciparum growth inhibition at 96 hours; P. falciparum luciferase reporter growth, 96 h; actives 6.9% (n = 320,000); Potency, µM (top dose mostly 28.7 µM), without a hit: top-dose activity change, negative = inhibition, usual class: inhibitors; AID 504834; further: potency means the concentration at half of the fitted maximal effect; on the % scale 0 is the no-effect control and ±100 the full control effect
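Compounds incubated with erythrocytes infected by luciferase-expressing P. falciparum (2% hematocrit, 0.05% parasitemia final) for 96 hours, 37 C in 5% CO2. Growth inhibition scored as decreased luciferase luminescence.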
* marks the source's active call; other numbers are inactive results; u = inconclusive; x = no result shown; [ ] = remark or other dose. Most compounds without a hit are left out; they make up all but 21% or so of the library. Unless noted, the call rests on the fitted dose curve; in most records, active means well fitted inhibition curve with a large enough effect; inconclusive means small, poorly fitted or top-dose-only effect, or another doubt; inactive means no such curve, though single readings can be large or run the other way.

SMILES | Shiga inhibitor | SARS PLP yeast | Cycloheximide cs | NS1 function inh | Pf growth 48h | Pf growth 96h
O=C(/C=C/c1ccc(Cl)c([N+](=O)[O-])c1)Nc1cccnc1 | 17 | 2% | 12 | 3% | u | u
O=S(=O)(Nc1ccc(N2CCCCC2)cc1)c1ccc(F)cc1F | 21 | -1% | 16* | -4% | u | u
O=C(O)CCCC(=O)N1CCN(c2nc(-c3ccccc3Cl)c3cc(Br)ccc3n2)CC1 | -7 | -13% | 1 | -2% | -28% | 24%
COc1ccccc1OCc1nc(-c2ccc([N+](=O)[O-])cc2)no1 | 39* | 13% | 24* | 11% | 52% | u
C=CCC[C@@H](Cc1ccc(F)cc1)C(=O)OC[C@@H](Cc1c[nH]c2ccccc12)NC(=O)[C@H](CC=C)CC(=O)N[C@H](CO)Cc1ccccc1 | x | 2% | x | x | x | x
CCOc1cc(N2CCOCC2)c(OCC)cc1NC(=O)c1cc(C)cc(C)c1 | -10 | -1% | 1 | x | 13µM* | u
CCN(c1ccccc1)S(=O)(=O)c1cccc(C(=O)Nc2ccc(C)cn2)c1 | 17 | -6% | -2 | -27% | 8.3µM* | 9.3µM*
CC1CCC(NC(=O)c2ccc3c(c2)OCO3)CC1 (stereo not given) | 53* | 1% | 43* | -30% | 195% | 1%
COc1cc2c(cc1OC)CN(C(C)C(=O)N1CCc3ccccc31)CC2 (stereo not given) | -14 | 14% | -3 | 2% | x | u
COc1ccccc1CC(NC(C)=O)C(=O)NC1CCN(C(=O)c2cccc(Cl)c2)CC1 (stereo not given) | -3 | 16% | 6 | 16% | u | u
Cc1cc(Cl)ccc1NC(=O)CN1C(=O)C(=O)N(C2CCCC2)C1=O | x | -6% | x | x | u | -1%
O=S(=O)(c1ccc(Cl)nc1)N1CCOCC1 | x | 2% | x | x | x | x
COc1ccc(S(=O)(=O)Nc2cccc3c2O[C@H](CN(C)C(=O)Nc2ccc4c(c2)OCO4)[C@@H](C)CN([C@H](C)CO)C3=O)cc1 | x | 1% | x | x | x | x
Cc1cc(C)c2cc3c(N)c(C(=O)N4CCOCC4)sc3nc2c1 | -3 | 2% | -1 | 4% | u | u
CCCCNC(=O)C(Sc1ccccc1)c1ccccc1 (stereo not given) | 15 | -1% | -2 | 11% | 12% | 336%
Nc1ccccc1C#Cc1ccccc1 | 88* | -8% | 64* | -10% | 166% | 94%
CC(=O)N1CC(=O)N=C1SCC(=O)Nc1nc(C)c(-c2ccccc2)s1 | 37* | 1% | 33* | x | -79% | -25%
Cc1cccn2c(=O)c3cc(C(=O)NCCN4CCOCC4)c(=N)n(CCN4CCOCC4)c3nc12 | -6 | 0% | -4 | 3% | u | -8%
Cc1ccc(SCCC(=O)NNC(=O)c2ccccc2F)cc1 | x | -1% | x | x | x | x
COCC(C)n1c(C)cc(C(=O)CSc2nc3ccccc3c(=O)[nH]2)c1C (stereo not given) | 45 | 3% | 16* | 4% | u | u
Cc1[nH]n(-c2ccccc2)c(=O)c1/C=C1\C=NN=C1c1ccccc1 | 98* | -2% | 67* | 1% | 17% | 21%
Cc1c(C(=O)NCc2cccnc2)sc2nc(-c3ccc(F)cc3)cn12 | 45* | -13% | 30* | -54% | 0% | u
CC1(C)CC(=O)C(N=Nc2ccc3ncsc3c2)=C(O)C1 | 49* | x | 29* | -122% | 96% | 53%
CCOC(=O)C1(Cc2ccc(OC)cc2)CCN(C(=O)CN2CCOC2=O)CC1 | 17 | -1% | 14 | -4% | -15% | 13%
CCOC(=O)C1=C(C)NC(=O)NC1c1ccc([N+](=O)[O-])o1 (stereo not given) | 20 | 1% | 2 | -3% | 12% | 25%
SMILES | Shiga inhibitor | SARS PLP yeast | Cycloheximide cs | NS1 function inh | Pf growth 48h | Pf growth 96h
COC(=O)N/N=C\C=C\c1ccc2c(c1)OCO2 | -8 | -3% | -2 | -1% | -5% | 38%
O=C(Cn1cc(C(=O)C2CC2)c2ccccc21)NCc1ccccc1 | 53* | 8% | 34* | 14% | -23% | 18%
COc1ccccc1NC(=O)NNC(=O)CCN1CCOCC1 | 26 | 1% | 4 | 21% | u | 70%
CC(=O)c1cnc2nc(SCc3ccccc3)nn2c1C | 47* | 1% | 35* | -6% | 88% | -28%
CCOC(=O)N1CCN(C(=O)CCc2c(C)nc3c(c(C)nn3-c3ccc(C)c(C)c3)c2C)CC1 | -6 | 3% | -1 | -42% | 13µM* | x
O=C(c1ccccc1Cl)N1N=C(c2cccs2)CC1c1cccc(O)c1 (stereo not given) | -3 | 0% | -2 | 4% | u | u
COC(=O)c1ccc(NC(=O)CSc2ccccn2)cc1 | 36* | -15% | 58* | -1% | x | 31%
CNC(=O)c1ccc(NC(=O)C2CCN(S(=O)(=O)c3cccc(C(F)(F)F)c3)CC2)cc1 | x | 1% | x | x | 13µM* | u
CC1CCCCN1C(=O)COC(=O)c1n[nH]c2ccccc12 (stereo not given) | 57 | 2% | 58* | -5% | x | 183%
Cc1cc(C)c(O)c(N)c1 | -4 | -5% | -2 | -6% | u | 2.3µM*
CC(NC(=O)CCSc1nc(-c2ccc3c(c2)OCO3)cc(C(F)(F)F)n1)c1ccccc1 (stereo not given) | -7 | 3% | -3 | -2% | u | u
O=C1NCC(c2ccccc2)C1C(=O)N/N=C/c1ccc(Cl)s1 (stereo not given) | -1 | 0% | 2 | 0% | -29% | 7.4µM*
O=C1COC(c2ccccc2)C2CCCCN12 (stereo not given) | -1 | 16% | -2 | 4% | -14% | -3%
O=C(Nc1nccs1)c1ccc([N+](=O)[O-])cc1Cl | 51 | 1% | 12 | -3% | 55% | 10µM*
Cc1ccc(CSc2nnc(-c3cccs3)n2C)cc1 | 31 | -33% | 18 | -42% | 12µM* | 16%
COc1cc2ncnc(N[C@H](C)c3ccccc3)c2cc1OC | -16 | 1% | -5 | -3% | u | 13µM*
Cc1ccccc1COc1ccc(/C=N/NC(=O)c2nnn(-c3nonc3N)c2CN2CCC(C)CC2)cc1 | 24 | 14% | 21* | -22% | u | u
Cc1ccccc1OCC(=O)Nc1ccccc1N1CCC(C)CC1 | -1 | 2% | -3 | x | u | 32%[5.75 µM]
